Source: PubChem (National Center for Advancing Translational Sciences (NCATS))
Pf Dd2 inh: inhibitors of Plasmodium falciparum Dd2 growth; AID 1347417; Potency, µM (top dose mostly 28.9 µM), without a hit: at the top dose activity, negative = inhibition, usual class: inhibitors; 4.3% of 120,000 active; P. falciparum Dd2 growth, SYBR Green, 72 h; active means well fitted inhibition curve with a large enough effect;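 further: plate controls were DMSO vehicle for no effect and reference drug for full effect; nearly all actives have a fitted effect of over 65% in size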
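Infected erythrocytes (Dd2, 0.3% parasitemia, 2.5% hematocrit final) are added to compound in RPMI-1640/Albumax II medium, grown 72 h at 37C in low oxygen, then lysed with saponin/Triton-X containing SYBR Green and read by fluorescence.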
Starred values were filed as active, the others as inactive; i = inactive; ! = a repeat was not active; [ ] = dose if it differs, or a comment. This is one part of a sample in which hits are shown more often than they occur. Potency means the concentration at half of the fitted maximal effect.

SMILES	Pf Dd2 inh
O=C(Nc1ccc2ncnc(N3CCCC3)c2c1)c1cccc(Br)c1	-20%
c1ccc(CC2=NOC3(CCN(C4CCCCC4)CC3)C2)cc1	10µM*
O=C(N[C@H]1CO[C@H]2[C@@H]1OC[C@@H]2Nc1nccc(-c2ccc(-c3ccccc3)cc2)n1)C1CC1	7%
Cc1cnc(C(=O)N[C@@H]2CCC[C@@H]2C(=O)N2CCN(c3ccccn3)CC2)cn1	-10%
O=C1CCC(C(=O)N2CCCn3ccnc3C2c2ccccc2)=NN1 (stereo not drawn)	17%
Cc1nc(-c2c3n(c(=O)n(CC(=O)Nc4ccc(C)c(C)c4)c2=O)CCCC3)no1	-6%
COc1ccc(-c2noc(-c3cccn3CC(=O)Nc3cccc(Cl)c3)n2)cc1F	2.5µM*
Cc1cn2nnc(C(=O)NCC3CCCCC3)c2c(=O)[nH]1	6.3µM*
CN(CCC(O)c1ccccc1)c1nccc(-c2cccnc2)n1 (stereo not drawn)	10µM*
O=C(c1cccc(Cl)c1)N1CCC(N2CC3CCCN3C2=O)CC1 (stereo not drawn)	20%
O=C1NCc2ccccc2CC12CCN(Cc1cc(O)cc(O)c1)CC2	-1%
O=C(NCc1cccs1)c1ccc2c(c1)OCCN(CCC(F)(F)F)C2	i
CC(=O)N1CCN(c2nc(-c3c(C)noc3C)cc3cc(CN(C)C)oc23)CC1	7.9µM*
Cc1cnc(C2CC2)n1CCNS(=O)(=O)c1ccccc1F	-17%
COC1C(=O)N(c2cccc(F)c2)C12CCN(C(=O)C(C)C)CC2 (stereo not drawn)	-11%
COCC1CN(C2CCC2)CC12CCN(C(=O)c1ccccc1OC)CC2 (stereo not drawn)	-9%
O=C(C[C@@H]1CCNC[C@@H]1Cc1cc(CN2CCOCC2)on1)N1CCN(c2ccccc2)CC1	6%
O=C1CCN(S(=O)(=O)c2ccccc2)CCCN(C(=O)CN2CCOCC2)CCN1	5%
C[C@H]1[C@@H]2[C@@H](O)C([C@H](C)C(=O)NCCN3CCOCC3)CC[C@@]2(C)CC[C@@H]1NC(=O)CC(C)(C)C (stereo partly drawn)	-2%
Fc1ccc(-c2cnc3n2C[C@H](CN(Cc2ccccc2)Cc2ccccc2)OC3)cc1	6.3µM*
CC(C)NC(=O)N1CCCC(c2nnc3n2CCNC3)C1 (stereo not drawn)	8%
Cc1ccc(CNS(=O)(=O)c2ccc3c(c2)CN(C(=O)c2cccnc2)CC3)o1	-6%
CC(=O)N1CCC([C@@H]2CN(C3CCN(C(C)=O)CC3)C[C@H]2CO)CC1	3%
CCOc1ccc2nc(N(Cc3cccnc3)C(C)=O)sc2c1	i
CCn1cc(-c2ccccc2)cc1C(=O)NC1CCCC1	i
SMILES	Pf Dd2 inh
O=C(C1CCC1)N1CCN(C2CCN(Cc3ccccn3)C2=O)CC1 (stereo not drawn)	-20%
O=C(Cc1ccccc1)Nc1sc2c(c1C(=O)Nc1cccc(Cl)c1)CCCCC2	i
CCCCN1C(=O)C(CC(=O)NC(C)C)Sc2ncccc21 (stereo not drawn)	-9%
Fc1ccc2nc(CO[C@H]3CN(Cc4ccccc4)C[C@H]3F)[nH]c2c1	13µM*
O=S(=O)(Nc1ncc(CN2CC[C@H]3CNC[C@H]32)cn1)c1ccccc1	-4%
O=C1Nc2ccccc2CC12CN([S+](=O)([O-])c1cccs1)C2	1%
Cc1ccc(CN2CCC[C@H]2C(=O)N2CCCCCCNC(=O)CC2)o1	i
Cc1ccc(NC(=O)C2CCC(CNS(=O)(=O)c3cccc4nsnc34)CC2)c(Cl)c1 (stereo not drawn)	i
COC(=O)[C@@H]1C[C@H](NC(=O)c2ccc(Oc3ccccc3)cc2)CN1C	0%
COc1ccc(CN(C(=O)c2ccco2)c2ccc(CC(=O)NCCc3ccccc3)cc2)cc1	4µM*
CCC(Nc1ccc(-c2nc(-c3ccco3)no2)cc1[N+](=O)[O-])c1ccccc1 (stereo not drawn)	10µM*
O=c1[nH]c(C2CCCN(Cc3cccc(Cl)c3)C2)nc2ccc(F)cc12 (stereo not drawn)	10µM*!
COc1ccc(C2(C(=O)N3CCC4(CCC4OC)CC3)CC2)cc1 (stereo not drawn)	-10%
Cc1ccc(Cc2c(C)nc3c(-c4ccccc4)c(C)[nH]n3c2=O)cc1	-20%
CCCN1CCc2[nH]cnc2C12CCN(C(=O)C1COc3ccccc3O1)CC2 (stereo not drawn)	-22%
Cc1cc(C)n(Cc2ccc(C(=O)N3CC4CC(C3)[C@H]3CCCC(=O)N3C4)o2)n1 (stereo partly drawn)	-11%
O=C(c1c(F)cccc1F)N1CCC(n2cc(-c3nc(-c4ccccc4)no3)nn2)CC1	4%
O=C(Nc1ccc(F)c(F)c1)C1CCCN1S(=O)(=O)c1cccc2nsnc12 (stereo not drawn)	11µM*
COC[C@@H]1[C@H](C(=O)NCCCc2ccccc2)CCC(=O)N1C	10%
CC(=O)N1CCCC1c1nc(C2CN(S(=O)(=O)c3cccnc3)C2)no1 (stereo not drawn)	-21%
O=C(O)c1cc2c(s1)CN(C1CCCC1)C2	-3%
C=CCNC(=O)C1CCN(C(=O)N2CC3CC(C2)[C@H]2CCCC(=O)N2C3)CC1 (stereo partly drawn)	-5%
O=C(NCC12CC3CC(CC(C3)C1)C2)c1cc2nc(-c3ccc(Cl)cc3)cc(C(F)(F)F)n2n1	-10%
COc1ccc(-c2noc([C@@H](C)NCC3CCCC3)c2C(=O)O)cc1	9%[44.1 µM]
O=C(N[C@H]1[C@H](O)[C@H](O)C[C@@H]1c1cccnc1)c1ccccn1	21%[44.1 µM]
SMILES	Pf Dd2 inh
C=CCNC(=O)[C@@H]1CCCN1[C@@H](C(=O)NC)c1ccccc1F	20%[44.1 µM]
CCOc1nccnc1NC1CCN(C(=O)C2CCCO2)CC1 (stereo not drawn)	i[5.79 µM]
CC(C)c1nnc(C2CN(C(=O)Cc3ccc(Br)cc3)CC23CCOCC3)o1 (stereo not drawn)	13%
COc1ccc(-n2cnc3cccnc32)cc1OC	-6%[44.1 µM]
COCCNC(=O)[C@@H]1C[C@@H](O)CN1C1CCN(C(=O)CCc2c[nH]c3ccccc23)CC1	-13%
COc1ccc2cc(CN3CCCC(C#N)C3)c(-c3cccs3)nc2c1 (stereo not drawn)	-17%
Cc1cccc(-n2c(-c3ccco3)nc3c(cnn3-c3ccccc3C)c2=O)c1	i
CCN(C(=O)C1CCC(CNS(=O)(=O)c2cccc3nsnc23)CC1)c1ccc(C)c(C)c1 (stereo not drawn)	4.5µM*
c1cncc(-c2ccnc(NCCCn3nccc3C3CC3)n2)c1	-28%
C=CCNC(=O)O[C@@H]1CC[C@]2(C)C(CC[C@@H](O)[C@H]2CC(=O)NCc2ccc3c(c2)OCO3)[C@]1(C)CO (stereo partly drawn)	-13%
O=C(c1ccc(Cl)cc1)N1CC2(CCN(Cc3cccnc3)C2)Cc2ccccc21 (stereo not drawn)	8.9µM*
Cc1c(C(=O)N2C[C@@H](C(=O)O)C[C@H](C(=O)NC3CC3)C2)sc2ccccc12	-8%
CN1CCN(CCCNC(=O)c2c(OCC3CC3)cc(=O)n3c2CCCCC3)CC1	53%
Cc1oc(-c2ccc(Cl)cc2)nc1CN1CCC(C(=O)NCCCN2CCN(c3cccc(Cl)c3)CC2)CC1	-24%
Cc1cc(=O)n(CC(=O)Nc2ccc(F)c(Cl)c2)c(N2CCc3ccccc3C2)n1	i
O=C(Nc1ccc([C@@H](O)[C@H]2COCC(=O)N2CC2CC2)cc1)c1ccco1	4%[44.1 µM]
O=C1NCCCCCCN(C(=O)c2ccccn2)[C@H]2CCC[C@@H]12	8%
